# Screening data deposited in PubChem BioAssay by National Center for Advancing Translational Sciences (NCATS).
# NTMT1 inhibitor: Primary qHTS for Inhibitors of N-terminal methyltransferase 1 (NTMT1): MTaseGlo Assay | hit rate 2.5% among 59,000 | AID 1645870, 2021 | N-terminal Xaa-Pro-Lys N-methyltransferase 1 (Homo sapiens), Q9BV86 | NTMT1 MTase-Glo SAH luminescence, purified enzyme | Potency, µM (highest dose often 114 µM), inactives show at the top dose activity change, negative = inhibition, most hits filed as inhibitors;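 further: potency means the concentration at half of the fitted maximal effect; plate controls were DMSO vehicle for no effect and no enzyme for full effect; nearly all actives have a fitted effect of over 65% in size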
# Target sequence (Q9BV86 whole entry, looked up): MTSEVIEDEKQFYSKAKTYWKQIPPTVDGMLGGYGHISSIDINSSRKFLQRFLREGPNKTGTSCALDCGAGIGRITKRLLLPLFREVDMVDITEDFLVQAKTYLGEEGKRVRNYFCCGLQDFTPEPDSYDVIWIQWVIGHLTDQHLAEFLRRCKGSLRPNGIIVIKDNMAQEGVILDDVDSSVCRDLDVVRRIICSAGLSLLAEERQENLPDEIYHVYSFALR
# FH mod: Identification of activators of human fumarate hydratase by quantitative high-throughput screening | Fumarate hydratase, mitochondrial (Homo sapiens), P07954 | FH coupled MDH/diaphorase resazurin fluorescence, 15 min | Potency, µM (series often up to 79.9 µM), without a hit: at the highest dose activity change, negative = inhibition, actives largely listed as inhibitors | hit rate 0.22% among 54,000 | AID 1347055, 2019; further: potency means the concentration at half of the fitted maximal effect; on the % scale 0 is the no-effect control and ±100 the full control effect; the screen sought activators but most active calls are inhibition curves; nearly all actives have a fitted effect of over 45% in size
# DYRK1A inh-1: Assay for Inhibitors of Dual-Specificity Tyrosine-(Y)-Phosphorylation Regulated Kinase 1A (Kinase-Glo assay); AID 2705, 2010; recombinant DYRK1A, Kinase-Glo ATP depletion luminescence; hit rate 80% among 100; shares compounds with NTMT1 inhibitor; Potency, µM (titrated, usually from 76.9 µM), for inactives: top-dose activity change, negative = inhibition, usual class: inhibitors
# CLK4 inh-1: Confirmation Assay for Inhibitors of CDC-like Kinase 4 (Kinase-Glo Assay): SAR round 2; shares compounds with NTMT1 inhibitor; recombinant Clk4, Kinase-Glo ATP luminescence, 4.5 h; Potency, µM (series often up to 76.9 µM), without a hit: at the highest dose activity, negative = inhibition, actives largely listed as inhibitors; hit rate 90% among 90
# CLK4 inh-2: Kinase Inhibition Study on Inhibitors of CDC-like Kinase 4 (Reaction Biology data): SAR round 2; shares compounds with NTMT1 inhibitor; hit rate 100% among 65; AID 504421, 2011; Reaction Biology kinase assay, 10 uM ATP; Potency, µM, most hits filed as inhibitors; calls by dose curve
# DYRK1A inh-2: Kinase Inhibition Study on Inhibitors of Dyrk1a (Reaction Biology data). shares compounds with NTMT1 inhibitor. Reaction Biology kinase assay, 10 uM ATP. Potency, µM, hits mostly inhibitors. hit rate 90% among 65. AID 504424, 2011;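 active means compounds that showed inhibition of Dyrk1a and received a fitted potency; inactive means compounds that showed no inhibition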
# CLK2 RBC: Kinase Inhibition Study on Inhibitors of CDC-like Kinase 2 (Reaction Biology data); shares compounds with NTMT1 inhibitor; Reaction Biology kinase assay, 10 uM ATP; Potency, µM, most hits filed as inhibitors; hit rate 90% among 65; AID 504427, 2011;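 active means compound that inhibits Clk2 kinase in the dose series, with an IC50 potency reported; inactive means no inhibition seen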
# CLK3 inh: Kinase Inhibition Study on Inhibitors of CDC-like Kinase 3 (Reaction Biology data); shares compounds with NTMT1 inhibitor; recombinant CLK3 kinase assay, 10 uM ATP; Potency, µM, usual class: inhibitors; hit rate 40% among 65;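 active means compounds that inhibited Clk3 enough in the ten-dose series to give a half-maximal potency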
# Target sequence (P49761 whole entry, looked up): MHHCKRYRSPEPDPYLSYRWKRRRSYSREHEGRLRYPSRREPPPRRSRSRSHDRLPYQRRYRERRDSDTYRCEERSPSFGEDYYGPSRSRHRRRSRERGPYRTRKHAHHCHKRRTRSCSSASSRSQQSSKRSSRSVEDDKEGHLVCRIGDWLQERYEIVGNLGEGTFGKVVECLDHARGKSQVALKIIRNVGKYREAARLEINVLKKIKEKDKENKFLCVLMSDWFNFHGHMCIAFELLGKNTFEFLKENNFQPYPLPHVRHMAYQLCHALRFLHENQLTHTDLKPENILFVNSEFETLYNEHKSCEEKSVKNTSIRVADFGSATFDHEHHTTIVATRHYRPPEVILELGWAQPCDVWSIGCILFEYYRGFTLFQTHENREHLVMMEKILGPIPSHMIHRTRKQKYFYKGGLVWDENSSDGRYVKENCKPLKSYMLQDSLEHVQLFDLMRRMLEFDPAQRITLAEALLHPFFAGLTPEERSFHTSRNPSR
# DYRK1B inh: Kinase Inhibition Study on Inhibitors of Dyrk1b (Reaction Biology data); shares compounds with NTMT1 inhibitor; Recombinant Dyrk1b kinase assay, 10 uM ATP; Potency, µM, usual class: inhibitors; hit rate 80% among 65; AID 504429, 2011;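 active means compounds whose dose response shows an inhibitor phenotype against the kinase Dyrk1b; inactive means compounds showing no inhibitor phenotype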
# CLK1 inh: Kinase Inhibition Study on Inhibitors of CDC-like Kinase 1 (Reaction Biology data). shares compounds with NTMT1 inhibitor. recombinant Clk1 kinase assay, 10 uM ATP. Potency, µM, hits mostly inhibitors. hit rate 90% among 65. AID 504430, 2011;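 active means compounds that block the splicing kinase Clk1 enough to give a fitted half-inhibition concentration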
# Sfp PPTase inh: qHTS Assay for Inhibitos of Bacillus subtilis Sfp phosphopantetheinyl transferase (PPTase): Chemistry Optimization Followup | shares compounds with NTMT1 inhibitor | hit rate 78% among 230 | purified Sfp PPTase enzyme activity, qHTS | Potency, µM (titrated, usually from 114 µM), inactives show at the top dose activity change, negative = inhibition, usual class: inhibitors | AID 540350, 2011
# Bsub HM489 growth: qHTS for Inhibitos of Bacillus subtilis Sfp phosphopantetheinyl transferase (PPTase): Chemistry Optimization Followup in B. Subtilis HM489. Potency, µM (series often up to 114 µM), for the others: at the top dose activity change, negative = inhibition, actives largely listed as inhibitors. hit rate 50% among 220. shares compounds with NTMT1 inhibitor. B. subtilis HM489 (acpS-) growth, BacTiter-Glo, 5 h
# Sfp gel opt: Gel-Based Assay for Inhibitos of Bacillus subtilis Sfp phosphopantetheinyl transferase (PPTase): Chemistry Optimization Followup | shares compounds with NTMT1 inhibitor | purified Sfp PPTase, gel-based product detection | Potency, µM (doses to about 250 µM), for the others: at the top dose activity change, negative = inhibition, actives largely listed as inhibitors | hit rate 54% among 220 | AID 540355, 2011
# Sfp SAR2: qHTS Assay for Inhibitors of Bacillus subtilis Sfp phosphopantetheinyl transferase (PPTase): SAR Round 2; shares compounds with NTMT1 inhibitor; Potency, µM (top dose mostly 57.1 µM), without a hit: at the top dose activity change, negative = inhibition, usual class: inhibitors; AID 602370, 2012; purified Sfp enzyme, PPTase activity, qHTS; hit rate 87% among 230
# hGST ctr: qHTS Assay for Inhibitors of Bacillus subtilis Sfp phosphopantetheinyl transferase (PPTase): SAR in hGST A1-1. Potency, µM (doses to about 114 µM), without a hit: top-dose activity change, negative = inhibition, usual class: inhibitors. hGST A1-1 enzyme activity counter-screen, qHTS. shares compounds with NTMT1 inhibitor. 55 tested, under 10 active
# HSD17B4 inh: Extended Characterization of HPGD Inhibitors: Counterscreen Against HSD17b4. shares compounds with NTMT1 inhibitor. purified HSD17B4, estradiol/NAD+, NADH fluorescence. Potency, µM (top dose mostly 57.1 µM), inactives show at the top dose activity change, negative = inhibition, actives largely listed as inhibitors. hit rate 10% among 230
# ALDH1A1 inh: Extended Characterization of HPGD Inhibitors: Counterscreen Against ALDH1A1 | Potency, µM (top dose mostly 57.1 µM), without a hit: at the highest dose activity change, negative = inhibition, actives largely listed as inhibitors | shares compounds with NTMT1 inhibitor | recombinant ALDH1A1, NADH fluorescence, propionaldehyde/NAD+ | hit rate 93% among 230
# Active calls of the source: *; ? = inconclusive; . = no result shown; ! = not active in a repeat; [ ] = another dose, or the depositor's remark. The sample as a whole holds a higher share of hits than the screen did. Unless noted, the call rests on the fitted dose curve; in most records, active means well fitted curve in the direction sought with a large enough effect; inconclusive means small, poorly fitted or top-dose-only effect, or another doubt; inactive means no such curve, though single readings can be large; an effect the other way counts as inactive or inconclusive.
SMILES,NTMT1 inhibitor,FH mod,others
Cc1cc(C)nc(NC(=S)N2CCN(c3ncccc3C#N)CC2)c1,?,.,Sfp PPTase inh=0.576µM*;Bsub HM489 growth=?;Sfp gel opt=?;Sfp SAR2=1.24µM*;hGST ctr=?;HSD17B4 inh=-29.2%;ALDH1A1 inh=21.5µM*
CCCCN(C)C(=O)Cn1nc(-c2cncnc2)ccc1=O,4.1%,.,
Cc1cc(C)nc(NC(=S)N2CCN(c3ccccn3)CC2)c1,?,.,Sfp PPTase inh=3.73µM*!;Bsub HM489 growth=?;Sfp gel opt=31.6µM*!;Sfp SAR2=16.2µM*;HSD17B4 inh=-20.6%;ALDH1A1 inh=27.1µM*
O=C1CCCC2=C1C(c1[nH]ncc1Cl)N=C(Nc1nc3cc(F)ccc3o1)N2 (centres undefined),-2.3%,.,
CN(C)C(CCOc1cccc2ccccc12)c1ccccc1 (centres undefined),1.1%[57.5 µM],-3.5%,
c1csc(CNc2ncnc3ccc(-c4ccc5c(c4)OCCO5)cc23)c1,?,.,DYRK1A inh-1=0.367µM*
c1cncc(-c2ccc3ncnc(NCc4ccc5c(c4)OCO5)c3c2)c1,-9.1%,.,
CN(Cc1nccs1)c1ncnc2ccc(-c3ccc4c(c3)OCO4)cc12,7.08µM*,2.5%,DYRK1A inh-1=0.0654µM*;CLK4 inh-2=0.02*;DYRK1A inh-2=0.051µM*;CLK2 RBC=0.588µM*;CLK3 inh=4.66µM*;DYRK1B inh=0.18µM*;CLK1 inh=0.028µM*
O=C1CCCC2=C1C(c1ccc(F)cc1)N=C(Nc1nc3ccccc3o1)N2 (centres undefined),5.9%,.,
Cc1ccc(S(=O)(=O)Nc2ccccc2C(=O)Nc2ccc(-c3ccccc3)nn2)cc1,15.4%,.,
Fc1c(-c2ccc3ncnc(NCc4cccs4)c3c2)ccc2c1OCO2,?,.,DYRK1A inh-1=0.184µM*;CLK4 inh-2=0.128*;DYRK1A inh-2=0.164µM*;CLK2 RBC=4.4µM*;CLK3 inh=9.33µM*;DYRK1B inh=2.27µM*;CLK1 inh=0.31µM*
NCCCCC(=O)Nc1ccc(Cl)cc1C(=O)c1ccc[nH]1,7.8%,.,
c1csc(CCNc2ncnc3ccc(-c4ccc5c(c4)OCO5)cc23)c1,?,.,DYRK1A inh-1=0.0654µM*
FC(F)(F)c1ccccc1-c1nc(NCc2ccc3c(c2)OCO3)c2ccccc2n1,4.2%,.,
Cc1cc(C)nc(NC(=S)N2CCN(c3cncs3)CC2)c1,?,.,Sfp PPTase inh=7.44µM*;Bsub HM489 growth=25.4%;Sfp gel opt=15.8µM*;Sfp SAR2=4.57µM*;HSD17B4 inh=-18.4%;ALDH1A1 inh=24.1µM*
CC(C)(C)C[C@H]1N[C@@H](C(=O)NC2CCC(O)CC2)[C@H](c2cccc(Cl)c2F)[C@@]12C(=O)Nc1cc(Cl)ccc12 (some centres undefined),23.9%,.,
COc1cc(C(N)=O)ccc1NC(=O)[C@@H]1N[C@@H](CC(C)(C)C)[C@@]2(C(=O)Nc3cc(Cl)ccc32)[C@H]1c1cccc(Cl)c1F,5.3%,.,
Cc1cc(C)nc(NC(=S)N2CCN(C3=Nc4ccccc4Oc4ccccc43)CC2)c1,50.1µM*,.,Sfp PPTase inh=3.32µM*;Bsub HM489 growth=?;Sfp gel opt=?;Sfp SAR2=5.13µM*;HSD17B4 inh=-17.1%;ALDH1A1 inh=24.1µM*
CN1CCN(C2=Nc3ccccc3Oc3ccc(Cl)cc32)CC1,-2.9%[57.5 µM],-4.8%[53.3 µM],
c1csc(CNc2ncnc3ccc(-c4ccc5c(c4)OCO5)cc23)n1,11.6%,.,CLK4 inh-1=0.0463µM*;CLK4 inh-2=0.05*;DYRK1A inh-2=0.07µM*;CLK2 RBC=0.414µM*;CLK3 inh=3.53µM*;DYRK1B inh=0.446µM*;CLK1 inh=0.176µM*
